Records with an inconclusive call do not appear. Entries that show only a call come without a potency. Unmarked numbers belong to inactive results. Activity calls are given as the source filed them. Calls come from the whole dose curve; as a rule, active = well fitted activation curve with a large enough effect in the repeat runs; inconclusive = weak or mixed curves; inactive = flat fitted curve, though single readings scatter.
Assay: A CellTox Green Cytotoxicity Assay to monitor cytotoxicity in HEK293 cells - 24 hour (AID 1224875); note: nearly all actives have a fitted effect of over 45% in size
Settings: CellTox Green fluorescence; series mostly up to 76.8 µM; activity change: at the top concentration
Source text: National Center for Advancing Translational Sciences [NCATS]
NIH Chemical Genomics Center [NCGC]
U.S. Environmental Protection Agency [EPA]
National Institutes of Environmental Health Sciences [NIEHS]
National Toxicology Program [NTP]
Cell-based models are critical for drug discovery. Determining the natural cytotoxic effects resulting from test compounds is an essential research activity. A CellTox Green Cytotoxicity Assay to monitor cytotoxicity in real time of continues cell culture during 40 hours of the compound treatment was used to screen Tox21 10K library compounds in Hek293 cells. CellTox Green Cytotoxicity Assay is a nonlytic, homogeneous, biofluorescent method to measure cytotoxicity in cell culture after experimental manipulation. The assay system uses a proprietary asymmetric cyanine dye that is excluded from viable cells but preferentially stains the dead cell's DNA. […] Viable cells produce no appreciable increases in fluorescence. Therefore, the fluorescence signal produced by the binding interaction with dead cell DNA is proportional to cytotoxicity.
The mixture of Hek293 cell suspension and reagents were dispensed at 600cells/6 ul/well in 1536-well tissue culture treated black solid bottom plates using a Multidrop dispenser. After the assay plates were incubated at a 37 C/5% CO2 incubator for 5 hours, 23 nL of compounds dissolved in DMSO, positive and negative controls was transferred to the assay plate by a pintool work station. The plates were incubated at 37 C for 40 hours. The fluorescence intensity were measured at 0h, 8h, 16h, 24h, 32h and 40h time points using ViewLux plate reader during compound treatment.
Potency is the fitted concentration of half-maximal effect.

Compound | activity change | Potency
CCCCC/C=C/C=C/C=O | 7.35% | –
c1ccc2c(c1)c1cccc3ccc4cccc2c4c31 | – | inactive
CC(=O)O[C@]1(C(C)=O)CC[C@H]2[C@@H]3C=C(Cl)C4=CC(=O)[C@@H]5C[C@@H]5[C@]4(C)[C@H]3CC[C@@]21C | – | inactive
CC1=CCC(C(C)(C)O)CC1 (stereo not given) | 0.624% | –
COC(=O)Nc1nc2ccc(S(=O)c3ccccc3)cc2[nH]1 (stereo not given) | – | inactive
CC(C)CC(C)(O)C#CC(C)(O)CC(C)C (stereo not given) | – | inactive
OC(CCl)CCl | – | inactive
Cc1[nH]c(=O)c(C#N)cc1-c1ccncc1 | – | inactive
Cc1ccc(C)c(O)c1C | – | inactive
COC(=O)C1=C(C)NC(C)=C(C(=O)OCCN(C)Cc2ccccc2)C1c1cccc([N+](=O)[O-])c1 (stereo not given) | – | inactive
Clc1nc(Cl)c(Cl)c(Cl)c1Cl | -2.26% | –
CC(=O)CC/C=C(\C)CCC=C(C)C | – | inactive
Cc1c(C(N)=O)cc([N+](=O)[O-])cc1[N+](=O)[O-] | – | inactive
O=C(Nc1ccc([N+](=O)[O-])cc1Cl)c1cc(Cl)ccc1O | – | inactive
CC(C)Oc1ccc2c(=O)c(-c3ccccc3)coc2c1 | – | inactive
Cc1cccc(C(=O)O)c1 | – | inactive
Nc1ccccc1N | – | 50.1 µM (active)
Nc1ncn([C@@H]2O[C@H](CO)[C@@H](O)[C@H]2O)c(=O)n1 | – | inactive
c1ccc2sc(SSN3CCOCC3)nc2c1 | – | 38.8 µM (active)
CN(C)C(=N)N=C(N)N | – | inactive

Compound | activity change | Potency
O=C(COc1ccc(Cl)cc1)N1CCN(Cc2ccc3c(c2)OCO3)CC1 | – | inactive
Brc1cc(Oc2cc(Br)c(Br)c(Br)c2Br)c(Br)c(Br)c1Br | – | inactive
C=CC(C)(CCC=C(C)C)OC(C)=O (stereo not given) | – | inactive
COc1ccccc1/C=C/C=O | – | inactive
Cc1cccc([N+](=O)[O-])c1C | – | inactive
COc1ccc(C(=O)CC(=O)c2ccc(C(C)(C)C)cc2)cc1 | 2.53% | –
COc1cccc2c1C(=O)c1c(O)c3c(c(O)c1C2=O)C[C@@](O)(C(=O)CO)C[C@@H]3O[C@H]1C[C@H](N)[C@H](O)[C@H](C)O1 | 15.5% [at 35.3 µM, stronger effect = higher value] | –
COc1c(Cl)c(Cl)c(Cl)c(Cl)c1Cl | – | inactive
CCOC(=O)C(C#N)=C(c1ccccc1)c1ccccc1 | -10.9% [at 35.3 µM, stronger effect = higher value] | –
Cc1cccc(N(C)C(=S)Oc2ccc3ccccc3c2)c1 | – | inactive
OCCO | -21.3% | –
CC(=O)Oc1ccccc1C(=O)Nc1ncc([N+](=O)[O-])s1 | – | inactive
CCCCC(CC)COC(=O)c1ccc(N(C)C)cc1 (stereo not given) | – | inactive
CC(C)OC=O | – | inactive
C[C@]12CCC(=O)C=C1CC[C@@H]1[C@@H]2C(=O)C[C@@]2(C)[C@H]1CC[C@]2(O)C(=O)CO | – | inactive
CC(C)=CCC/C(C)=C\CO | – | inactive
O=C(/C=C/c1ccccc1)OCc1ccccc1 | – | inactive
CC(C)OC(=O)C(C)(C)Oc1ccc(C(=O)c2ccc(Cl)cc2)cc1 | – | inactive
O=C1c2cccc(O)c2C(=O)c2c(O)cccc21 | – | inactive
C[C@]12CC[C@H]3[C@@H](CCC4=CC(=O)CC[C@@]43C)[C@@H]1CC[C@@H]2C(=O)CO | – | inactive
